Assay results from PubChem BioAssay AID651692 (Broad Institute, 2012).
Results with a measured potency or affinity are listed apart. Activity calls are given as the source filed them.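 The calls were made as follows: active = fitted half-maximal concentration for loss of cell signal no higher than twice the top valid tested concentration; inconclusive = flat curve at 30 to 70% inhibition, or poor fit; inactive = flat within 30%, signal rise, or potency above limit.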

experiment: cytotoxicity toward MDA-MB-231 breast cancer cells – cell-based, CellTiter-Glo luminescence, cherry-pick, cytotoxicity control for RAD54 inhibitor project, dose response (AID 651692); details: MDA-MB-231 viability, 24 h; series mostly up to 26 µM; activity change, negative = growth inhibition: at the top concentration;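 also: 0% = median of sample compound wells and -100% = staurosporine control wells; more negative values mean stronger loss of viable cell signal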

SMILES | activity change, negative = growth inhibition
CCOC(=O)c1cnc2c(Cl)cccc2c1NCCCN1CCOCC1 | 8.64% (inactive)
OCCN1CCN(c2nc(-c3ccccc3O)nc3ccccc23)CC1 | 1.16% (inactive)
CC1CCN(CCCNC(=O)c2cc3c(=O)n(C)c4ccccc4c3n2C)CC1 | -4.97% (inactive)
COC(=O)c1c(NC(=O)c2ccco2)sc2c1CCN(C(C)C)C2 | -0.516% (inactive)
CN(C)CCCN(C(=O)c1ccco1)c1nc(-c2ccc(Cl)cc2)cs1 | -20.6% (inactive)
CCN(CC)CCNC(=O)c1cc2cc3ccc(OC)cc3nc2o1 | 4.55% (inactive)
Cc1ccc2[nH]c(=O)c3cc(C(=O)NCCN4CCN(C)CC4)sc3c2c1 | -2.44% (inactive)
Cn1c2ccccc2c(=O)c2cc(NCCCN3CCOCC3)ccc21 | 7.21% (inactive)
CCN1CCN(c2cc(C)c3cc(NC(=S)N4CCCC(C)C4)ccc3n2)CC1 (configuration not stated) | -10.6% (inactive)
COc1ccc(C)c2sc(N(CCN(C)C)C(=O)c3ccc4ccccc4c3)nc12 | -20.6% (inactive)
Cc1nc2ccccc2c2oc(C(=O)NCCCN3CCC(C)CC3)cc12 | 3.18% (inactive)
CCOCCCNC(=S)Nc1ccc2nc(N3CCN(CC)CC3)cc(C)c2c1 | -7.04% (inactive)
CN(C)CCNC(=O)c1cccc(-c2cnc3c(NC=O)cc(-c4cccc(F)c4)cn23)c1 | -5.96% (inactive)
Cc1ccc2nc3c(cc(C(=O)NCCN4CCOCC4)c(=N)n3CCCN3CCOCC3)c(=O)n2c1 | 3.06% (inactive)
Cn1c(C(=O)NCCCN2CCOCC2)cc2c(=O)n(C)c3ccccc3c21 | 1.53% (inactive)
CCCCN(CC)CCCNC(=S)Nc1ccc2nc(N3CCN(CC)CC3)cc(C)c2c1 | -2.93% (inactive)
Cc1cc(N2CCN(C)CC2)nc2ccc(NC(=S)NCCCN3CCN(C)CC3)cc12 | 2.27% (inactive)
